Most compounds without a hit are left out; they make up all but 6.6% or so of the library.
MCF10A rereplic: inducers of DNA re-replication in MCF 10A breast cells; MCF 10A DNA re-replication, Hoechst nuclear intensity, 48 h; AID 624296; Potency, µM (highest dose often 46.1 µM), inactives show at the top dose activity, positive = re-replication, most hits filed as activators; 350,000 compounds, 2.9% hits; note: % of control where 0% means no effect; nearly all actives have a fitted effect of over 50% in size
KB-V1 MDR tox: kills drug-selected multidrug resistant KB-V1 cells. 400,000 compounds, 3.4% hits. KB-V1 MDR cells viability, CellTiter-Glo, 72 h. Potency, µM (highest dose often 46.1 µM), actives largely listed as cytotoxic; note: % is set by controls: 0 for no effect and ±100 for the full control effect; nearly all actives have a fitted effect of over 60% in size
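Compound-treated KB-V1 multidrug-resistant cells, 72 h, 37 degrees C; viability by CellTiter-Glo. Fitted qHTS curves give the values.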
PTAP TSG101 blk: blocks PTAP/TSG101 interaction to inhibit HIV-1 budding; Q99816; Fluorescence polarization, FITC-PTAP peptide / Tsg101 binding; Potency, µM (doses to about 115 µM), without a hit: at the highest dose activity change, negative = inhibition, hits mostly inhibitors; 340,000 tested, under 10 active; AID 493005; active = well fitted inhibition curve with a large enough effect in the main read-out, with a control signal flat, not every such curve was filed as active; inconclusive = small, poorly fitted or top-dose-only effect, or effect the other way, or a change in a side signal; inactive = no such curve, though single readings can be large or run the other way; note: % of control where 0% means no effect
Target sequence (Q99816 whole entry, looked up): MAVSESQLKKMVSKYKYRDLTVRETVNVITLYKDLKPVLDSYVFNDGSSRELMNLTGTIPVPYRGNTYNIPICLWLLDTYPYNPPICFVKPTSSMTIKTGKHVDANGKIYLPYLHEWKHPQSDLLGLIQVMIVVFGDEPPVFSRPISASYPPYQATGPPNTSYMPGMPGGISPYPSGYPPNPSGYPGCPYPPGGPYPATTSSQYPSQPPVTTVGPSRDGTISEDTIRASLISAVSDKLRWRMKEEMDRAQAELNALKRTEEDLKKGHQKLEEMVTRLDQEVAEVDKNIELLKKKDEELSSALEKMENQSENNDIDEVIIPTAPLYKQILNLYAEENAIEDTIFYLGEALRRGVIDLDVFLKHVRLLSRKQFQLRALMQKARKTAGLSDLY
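Fluorescence polarization binding of Tsg101 binding domain (10 uM final) to FITC-labeled PTAP peptide (50 nM final) in HEPES pH 7.5 buffer with NaCl, Tween 20, EDTA, TCEP. Compounds added before peptide; binding 20 min at RT.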
KB-3-1 tox: kills parental KB-3-1 adenocarcinoma cells; KB-3-1 viability, CellTiter-Glo ATP luminescence, 72 h; Potency, µM (doses to about 46.1 µM), usual class: cytotoxic; 400,000 compounds, 1.4% hits; note: % is set by controls: 0 for no effect and ±100 for the full control effect; nearly all actives have a fitted effect of over 60% in size
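Cells are dispensed, compounds pinned in, plates held at 37 °C for 72 h, then CellTiter-Glo is added and luminescence read after 10 minutes. Cell line: parental KB-3-1 in phenol-red-free DMEM, 10% FBS.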
RGS4 inh: blocks human RGS4-accelerated GTP hydrolysis; P49798; 390,000 compounds, 0.039% hits; Transcreener GDP fluorescence polarization, RGS4-accelerated GTP hydrolysis; Potency, µM (series often up to 114 µM), without a hit: top-dose activity change, negative = inhibition, actives largely listed as inhibitors; note: % is set by controls: 0 for no effect and ±100 for the full control effect; nearly all actives have a fitted effect of over 75% in size
Target sequence (P49798 whole entry, looked up): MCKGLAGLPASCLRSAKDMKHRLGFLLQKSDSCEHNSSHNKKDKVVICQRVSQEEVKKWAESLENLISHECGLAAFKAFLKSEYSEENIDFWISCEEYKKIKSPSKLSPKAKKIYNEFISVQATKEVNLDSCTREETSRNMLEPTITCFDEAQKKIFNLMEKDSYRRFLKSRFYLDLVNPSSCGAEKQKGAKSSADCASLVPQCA
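MLSMR compounds (23 nl, pin-transferred) preincubated 10 min at room temperature with a 500nM (2x) first reagent, then RGS4 at 900nM (2x) plus Transcreener GDP mix added; fluorescence polarization (620/688 nm) read before and after 90 min at 30 °C.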
SW480 rerep: inducers of DNA re-replication in SW480 colon cancer cells; Potency, µM (highest dose often 46.1 µM), for inactives: at the highest dose re-replication activation, most hits filed as activators; 340,000 compounds, 1.8% hits; AID 624297; SW480 DNA re-replication, Hoechst DNA content imaging, 48 h; note: % of control where 0% means no effect; nearly all actives have a fitted effect of over 55% in size
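Hoechst fluorescence of nuclei (405 nm excitation, 500-530 nm emission) measured by plate-scanning imager after 48 hr compound exposure at 37 C; re-replication scored as increased number of nuclei with elevated intensity.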
* marks the source's active call; other numbers are inactive results; i = inactive; ? = inconclusive; nt = not tested or not shown; ! = not confirmed by another sample; [ ] = dose if it differs, or a comment. Unless noted, calls come from the whole dose curve; as a rule, active = well fitted curve in the direction sought with a large enough effect; inconclusive = small, poorly fitted or top-dose-only effect, or another doubt; inactive = no such curve, though single readings can be large; an effect the other way counts as inactive or inconclusive. Potency is the fitted concentration of half-maximal effect.

SMILES	MCF10A rereplic	KB-V1 MDR tox	PTAP TSG101 blk	KB-3-1 tox	RGS4 inh	SW480 rerep
CCOC(=O)c1c(C)[nH]c(C(=O)N/N=C\c2ccccc2O)c1C	?	2.1µM*	-3%	?	-6%	5.2µM*
O=C(C[n+]1csc2ccccc21)c1ccc(O)c(O)c1	nt	i	nt	i	nt	nt
COc1ccc(O[C@@H]2O[C@H](COC(C)=O)[C@@H](OC(C)=O)[C@H](OC(C)=O)[C@H]2NC(C)=O)cc1	2%	i	0%	i	-8%	-10%
COc1ccccc1/C=C/C(=O)/C=C/c1ccccc1O	10µM*	?	-3%	?	-35%	?
Oc1c(Br)cc(/C=N/Nc2nncc3ccccc23)cc1Br	21µM*	i	?	i	6%	1%
O=C1C(C2=C(O)c3ccccc3C2=O)=Nc2ccccc21	23µM*	7.3µM*	-6%	?	?	?
CC(=O)Nc1ccc(/C=N/Nc2nc3ccccc3[nH]2)cc1	7%	i	-1%	23µM*	2%	23%
Cc1ccc(NC(=O)CN2C(=O)NC3(CCCCCCC3)C2=O)cc1C	-1%	23µM*	-3%	i	-11%	-5%
Cc1sc2nc(C3CC3)nc(N3CCN(C(=O)c4ccc(F)cc4)CC3)c2c1C	?	i	3%	i	-13%	?
Nc1c(Br)cc(Br)c2cccnc12	nt	nt	nt	nt	-39%	nt
COC(=O)c1ccc2c(c1)N(CC(=O)Nc1cccc(C(F)(F)F)c1)C(=O)c1ccccc1S2	nt	i	nt	i	-1%	nt
CCOc1ccc2c(c1)c(=O)c(C(=O)c1ccc(CC)cc1)cn2CC(=O)Nc1ccc2c(c1)OCCO2	nt	i	nt	i	7%	nt
CC(=O)N[C@H]1[C@H](O[C@@H]2c3ccc(c(Cl)c3)Oc3cc4cc(c3O[C@@H]3O[C@H](CO)[C@@H](O)[C@H](O)C3C)Oc3ccc(cc3Cl)C[C@H]3NC(=O)[C@@H](N)c5ccc(O)c(c5)Oc5cc(O)cc(c5)[C@H](NC3=O)C(=O)N[C@H]4C(=O)N[C@H]3C(=O)N[C@@H]2C(=O)N[C@@H](C(=O)O)c2cc(O)cc(O[C@H]4O[C@H](CO)[C@@H](O)C(O)[C@@H]4O)c2-c2cc3ccc2O)O[C@H](CO)[C@@H](O)[C@@H]1O (some centres undefined)	2%[20.6 µM]	nt	nt	nt	nt	-1%[20.6 µM]
COc1ccc(NC(=O)CC2C(=O)N(C)C(=S)N2Cc2cccs2)cc1 (centres undefined)	-1%	i	-5%	i	-8%	-5%
CC(C(=O)NC(=O)NC1CCCCC1)N1CCN(c2ccc(O)cc2)CC1 (centres undefined)	1%	23µM*	-1%	i	?	-5%
Cc1ccc(-c2cn(-c3ccc(SC(F)F)cc3)c3[n+]2CCC3)cc1	2%	i	0%	2.1µM*	9%	-7%
CCc1nc(NCCCn2ccnc2)c2oc3ccccc3c2n1	11%	?	0%	i	-15%	-3%
CCOc1ccc(CCNC(=O)c2[nH]c(C)c(C(C)=O)c2C)cc1OCC	0%	18µM*	0%	i	34%	3%
C=CC[C@H]1Cc2c(cccc2[N+](=O)[O-])[C@H](CC=C)N1	2%	i	1%	i	-14%	?
COc1ccc(OC)c(-n2c(SCC(=O)NCC3CCCO3)nc3ccccc3c2=O)c1 (centres undefined)	7%	i	-1%	i	14%	-4%
COc1cccc(C2CC(=O)Nc3c2c(=O)n(C)c2nc4ccccc4n32)c1 (centres undefined)	nt	i	nt	i	-13%	nt
CCCCNC(=O)Cn1c(SCc2ccccc2C)nc2ccncc21	nt	i	nt	i	-2%	nt
Cn1cc(C2=C(c3cn(CCCSC(=N)N)c4ccccc34)C(=O)NC2=O)c2ccccc21	nt	?	nt	4.1µM*	nt	nt
Cc1ccc(C(=O)NCCc2cc3ccc(C)c(C)c3[nH]c2=O)cc1[N+](=O)[O-]	2%	4.1µM*	-1%	i	-9%	?
CSc1ccc(CNC(=O)Cn2c(-c3cccs3)cc3cc(F)ccc32)cc1	nt	i	nt	i	-8%	nt
SMILES	MCF10A rereplic	KB-V1 MDR tox	PTAP TSG101 blk	KB-3-1 tox	RGS4 inh	SW480 rerep
Cc1ccccc1Nc1nc(Nc2ccccc2C)nc(SC2=NCCS2)n1	-3%	16µM*	-6%	i	20%	-3%
CCN(CC)c1ccc(NC(=O)c2ccccc2)cc1S(=O)(=O)Nc1ccccc1OC	11%	15µM*	-2%	i	?	6%
Cc1ccc(-c2cn(-c3ccc(OC(F)F)cc3)c3[n+]2CCCCC3)cc1	5%	i	-5%	i	26%	-1%
Cc1nn(C(=O)c2ccc(Br)cc2)c(C)c1S(=O)(=O)N1CCOCC1	nt	i	nt	i	-16%	nt
CC(C)CC(NC(=O)c1cccs1)c1nnc(SCc2ccc(Cl)c(Cl)c2)n1C (centres undefined)	18µM*	?	-4%	?	-13%	12%
Cc1c(Cl)cccc1NC(=O)c1ccc(NC(=O)N2CCSc3ncccc32)cc1	nt	i	nt	i	-7%	nt
CCN(CC)c1nc2c(S(=O)(=O)c3cccc(Cl)c3)nnn2c2ccsc12	nt	i	nt	i	16%	nt
Cc1ccc(C)c(NC(=O)C2CCCN2S(=O)(=O)c2ccc3c(c2)CCCC(=O)N3)c1 (centres undefined)	nt	i	nt	i	7%	nt
CCCN(CCC)CC(O)Cn1cc(/C=C/C(=O)c2ccccc2)c2ccccc21 (centres undefined)	5.2µM*	i	2%	?	-20%	?
Cc1ccc(-n2cnc3cc(C(=O)NCc4ccc(F)cc4)ccc32)c(C)c1	nt	i	nt	i	6%	nt
CCCN(Cc1cccs1)C(=O)Nc1ccc(Br)c(C)c1	nt	i	nt	i	17%	nt
Cc1nc2ccccn2c1C(=O)NCc1ccc2c(c1)OCO2	2%	16µM*	-1%	i	9%	7%
COc1ccccc1NC(=O)CSc1nc2n[nH]c(C)c2c(=N)n1-c1ccccc1Cl	?	16µM*	-6%	?	-10%	25%
COC(=O)c1scc(-c2ccc(C)cc2)c1S(=O)(=O)N1CCN(c2cccc(Cl)c2)CC1	nt	i	nt	i	-24%	nt
CC(C)(C)NS(=O)(=O)c1ccc(CCC(=O)Nc2ccc3c(c2)OCCO3)cc1	-8%	16µM*	-1%	i	-2%	-5%
CN1CCN(S(=O)(=O)c2ccc(Sc3nnnn3-c3ccccc3)c([N+](=O)[O-])c2)CC1	6.5µM*	?	-1%	?	-19%	16µM*
CCn1c(N2CCN(CC(=O)c3c(C)n(C)c4ccc(OC)cc34)CC2)nc2c1c(=O)[nH]c(=O)n2C	20%	i	-2%	21µM*	4%	-5%
CC1(C)Cc2ccccc2-c2nnc(SCC(=O)N3CCc4ccccc43)n21	1%	4.1µM*	-6%	i	-41%	7%
O=C1NC(c2ccc(Cl)c([N+](=O)[O-])c2)Nc2ccccc21 (centres undefined)	6%	i	-5%	?	32%	72%
CCc1cccc(CC)c1NC(=O)CSc1nc2ccc(N3C(=O)C4C5C=CC(C5)C4C3=O)cc2s1 (centres undefined)	?	2.6µM*	-8%	?	10%[11.4 µM]	17%

Screens as filed in PubChem BioAssay.
